Data as given in PubChem BioAssay AID1159580 (chemical genetic matrix, 2015).
Values joined by “and” are separate entries in the source; they are usually repeats but may differ in a detail not shown here. Equal values may be shown once. Hit rate of the full screen: of about 5,500 compounds, about 2,000 (36%) were called active. Roughly 18% stayed inconclusive and do not appear here. Cut-off read from the data, not from the text of the source: active = normalized growth mostly below about 0.91 (no sharp cut-off); inconclusive = no clear call, values can overlap the other calls; inactive = mostly above about 0.92. The list shows a part of the results.

Assay: chemical genetic growth profiling, strain panel (AID 1159580);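 note: tested at 20 µM; growth read once vehicle control cultures reached saturation at 30 °C; 1 = growth at the plate median or of vehicle wells; lower values mean less growth of the strain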
Settings: growth OD

Measured: normalized growth

NC(=O)c1cccc(N)c1
inactive: S. cerevisiae deletion strains, locus YJR043C, strain POL32, active compounds read low 1.01 | S. cerevisiae deletion strains, locus YJR075W, strain HOC1, active compounds read low 1.01 | S. cerevisiae deletion strains, locus YKL009W, strain mrt4, active compounds read low 0.996 | S. cerevisiae deletion strains, locus YKL068W, active compounds read low 0.993 | S. cerevisiae deletion strains, locus YKL085W, strain MDH1 (second series), active compounds read low 1 | S. cerevisiae deletion strains, locus YKL085W, strain MDH1, active compounds read low 1 | S. cerevisiae deletion strains, locus YKL160W, strain elf1, active compounds read low 0.984 | S. cerevisiae deletion strains, locus YKL190W, strain CNB1, active compounds read low 1.02 | S. cerevisiae deletion strains, locus YKR001C, strain vps1, active compounds read low 0.996 | S. cerevisiae deletion strains, locus YKR026C, strain gcn3, active compounds read low 0.977 | S. cerevisiae deletion strains, locus YKR091W, strain srl3, active compounds read low 0.977 | S. cerevisiae deletion strains, locus YLL001W, strain dnm1, active compounds read low 0.93 | S. cerevisiae deletion strains, locus YLL026W, active compounds read low 0.984 | S. cerevisiae deletion strains, locus YLL041C, strain sdh2, active compounds read low 0.97 | S. cerevisiae deletion strains, locus YLR027C, strain aat2, active compounds read low 0.997 | S. cerevisiae deletion strains, locus YLR039C, strain RIC1, active compounds read low 1 | S. cerevisiae deletion strains, locus YLR058C, strain SHM2, active compounds read low 1.01 | S. cerevisiae deletion strains, locus YLR102C, strain apc9, active compounds read low 0.998 | S. cerevisiae deletion strains, locus YLR221C, strain rsa3, active compounds read low 0.962 | S. cerevisiae deletion strains, locus YLR258W, strain gsy2, active compounds read low 0.972 | S. cerevisiae deletion strains, locus YLR262C, strain YPT6 (second series), active compounds read low 0.966 | S. cerevisiae deletion strains, locus YLR262C, strain YPT6, active compounds read low 1.01 | S. cerevisiae deletion strains, locus YLR268W, strain sec22, active compounds read low 0.996 | S. cerevisiae deletion strains, locus YLR320W, strain mms22, active compounds read low 0.988 | S. cerevisiae deletion strains, locus YLR330W, strain CHS5, active compounds read low 1.01 | S. cerevisiae deletion strains, locus YLR342W, strain FKS1 (second series), active compounds read low 1.01 | S. cerevisiae deletion strains, locus YLR342W, strain FKS1, active compounds read low 0.942 | S. cerevisiae deletion strains, locus YLR357W, strain rsc2, active compounds read low 0.976 | S. cerevisiae deletion strains, locus YLR370C, strain arc18, active compounds read low 0.941 | S. cerevisiae deletion strains, locus YLR371W, strain rom2, active compounds read low 1 | S. cerevisiae deletion strains, locus YLR384C, strain iki3, active compounds read low 0.992 | S. cerevisiae deletion strains, locus YLR418C, strain cdc73, active compounds read low 1.01 | S. cerevisiae deletion strains, locus YML016C, strain PPZ1, active compounds read low 1 | S. cerevisiae deletion strains, locus YML032C, strain rad52, active compounds read low 0.993 | S. cerevisiae deletion strains, locus YML120C, strain ndi1, active compounds read low 0.994 | S. cerevisiae deletion strains, locus YML124C, strain tub3, active compounds read low 0.995 | S. cerevisiae deletion strains, locus YMR058W, strain fet3, active compounds read low 0.965 | S. cerevisiae deletion strains, locus YMR078C, strain ctf18, active compounds read low 0.999 | S. cerevisiae deletion strains, locus YMR125W, strain sto1, active compounds read low 0.976 | S. cerevisiae deletion strains, locus YMR129W, active compounds read low 1.01 | S. cerevisiae deletion strains, locus YMR205C, strain PFK2, active compounds read low 0.991 | S. cerevisiae deletion strains, locus YMR223W, strain ubp8, active compounds read low 0.993 | S. cerevisiae deletion strains, locus YMR231W, strain pep5, active compounds read low 0.984 | S. cerevisiae deletion strains, locus YMR263W, strain SAP30, active compounds read low 1.02 | S. cerevisiae deletion strains, locus YMR307W, strain GAS1, active compounds read low 1.02 | S. cerevisiae deletion strains, locus YNL067W, strain RPL9B, active compounds read low 1.01 | S. cerevisiae deletion strains, locus YNL071W, strain lat1, active compounds read low 0.961 | S. cerevisiae deletion strains, locus YNL128W, strain TEP1, active compounds read low 1.01 | S. cerevisiae deletion strains, locus YNL153C, strain GIM3, active compounds read low 1.01 | S. cerevisiae deletion strains, locus YNL175C, strain NOP13, active compounds read low 1.02 | S. cerevisiae deletion strains, locus YNL197C, strain WHI3, active compounds read low 1.01 | S. cerevisiae deletion strains, locus YNL209W, strain ssb2, active compounds read low 0.985 | S. cerevisiae deletion strains, locus YNL224C, strain SQS1, active compounds read low 1.02 | S. cerevisiae deletion strains, locus YNL233W, strain BNI4, active compounds read low 0.999 | S. cerevisiae deletion strains, locus YNL248C, strain rpa49, active compounds read low 0.974 | S. cerevisiae deletion strains, locus YNL250W, strain rad50, active compounds read low 0.988 | S. cerevisiae deletion strains, locus YNL271C, strain bni1, active compounds read low 0.989 | S. cerevisiae deletion strains, locus YNL298W, strain CLA4, active compounds read low 1.01 | S. cerevisiae deletion strains, locus YNL307C, strain MCK1, active compounds read low 0.996 | S. cerevisiae deletion strains, locus YNL322C, strain KRE1 (second series), active compounds read low 0.968 | S. cerevisiae deletion strains, locus YNL322C, strain KRE1, active compounds read low 1.01 | S. cerevisiae deletion strains, locus YNR049C, strain mso1, active compounds read low 0.965 | S. cerevisiae deletion strains, locus YNR052C, strain pop2, active compounds read low 1 | S. cerevisiae deletion strains, locus YOL006C, strain TOP1, active compounds read low 1.06 | S. cerevisiae deletion strains, locus YOL012C, strain htz1 1 | S. cerevisiae deletion strains, locus YOL147C, strain pex11, active compounds read low 1 | S. cerevisiae deletion strains, locus YOR001W, strain rrp6, active compounds read low 0.97 | S. cerevisiae deletion strains, locus YOR061W, strain CKA2, active compounds read low 1 | S. cerevisiae deletion strains, locus YOR069W, strain VPS5, active compounds read low 1.01 | S. cerevisiae deletion strains, locus YOR070C, strain gyp1, active compounds read low 1.02 | S. cerevisiae deletion strains, locus YOR080W, strain dia2, active compounds read low 0.981 | S. cerevisiae deletion strains, locus YOR083W, strain WHI5 (second series), active compounds read low 1.02 | S. cerevisiae deletion strains, locus YOR083W, strain WHI5, active compounds read low 0.994 | S. cerevisiae deletion strains, locus YOR106W, strain vam3, active compounds read low 0.972 | S. cerevisiae deletion strains, locus YOR136W, strain idh2, active compounds read low 0.993 | S. cerevisiae deletion strains, locus YOR144C, strain elg1, active compounds read low 0.992 | S. cerevisiae deletion strains, locus YOR184W, strain ser1, active compounds read low 1 | S. cerevisiae deletion strains, locus YOR265W, strain rbl2, active compounds read low 0.968 | S. cerevisiae deletion strains, locus YOR270C, strain vph1, active compounds read low 0.995 | S. cerevisiae deletion strains, locus YOR290C, strain snf2, active compounds read low 0.974 | S. cerevisiae deletion strains, locus YOR316C, strain cot1, active compounds read low 1 | S. cerevisiae deletion strains, locus YPL051W, strain arl3, active compounds read low 1 | S. cerevisiae deletion strains, locus YPL055C, strain LGE1, active compounds read low 1.06 | S. cerevisiae deletion strains, locus YPL078C, strain atp4, active compounds read low 0.963 | S. cerevisiae deletion strains, locus YPL106C, strain sse1, active compounds read low 0.964 | S. cerevisiae deletion strains, locus YPL240C, strain hsp82, active compounds read low 0.984 | S. cerevisiae deletion strains, locus YPL241C, strain CIN2, active compounds read low 1.01 and 1 | S. cerevisiae deletion strains, locus YPR119W, strain clb2, active compounds read low 0.988 | S. cerevisiae deletion strains, locus YPR141C, strain kar3, active compounds read low 0.996 | S. cerevisiae deletion strains, locus YPR163C, strain tif3, active compounds read low 1 | S. cerevisiae deletion strains, locus YPR167C, strain met16, active compounds read low 0.996 | S. cerevisiae deletion strains, strain wtn01, active compounds read low 0.983 | S. cerevisiae strains, strain wild type, active compounds read low 1
